# Data reported in the supplement of paper PMC7695840.
# Counter-ions that a name gives are not always drawn.
# What was measured:
# [1] = tested on: Staphylococcus aureus MW2 delta-mecA (mecA-); assay: normalized GFP fluorescence (growth of mecA- strain) (fraction of control range); higher = more growth of mecA- strain; conditions: compound concentration: 150 uM; cefoxitin: subinhibitory; fluorescent label: GFP
# How it was run: (§1)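 In 1536-well plates holding 150 μM compound (1.5% DMSO), a 1:1 mix of pre-induced S. aureus MW2 cells was added at 5 µL/well, in one replicate. One strain carried the gene and DsRed, the other lacked the gene and carried GFP, and the LB held a subinhibitory antibiotic dose chosen daily. Plates stood unshaken for 20 h at 37 °C, 90% humidity, before DsRed (540/590) and GFP (485/520) readings, which were scaled per plate to single-strain control medians, with plates high in untreated ratio and rows above DsRed/GFP 10 dropped.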
# [2] = tested on: Staphylococcus aureus MW2 (mecA+); assay: normalized DsRed fluorescence (growth of mecA+ strain) (fraction of control range); higher = more growth of mecA+ strain; conditions: compound concentration: 150 uM; cefoxitin: subinhibitory; fluorescent label: DsRed
# How it was run: as §1
SMILES,normalized GFP fluorescence [1],normalized DsRed fluorescence [2]
CC(Cc1ccc(O)cc1)NCC(O)c1cc(O)cc(O)c1 (stereo not drawn),0.322,0.737
Cn1c(CCCC(=O)O)nc2cc(N(CCCl)CCCl)ccc21 [Bendamustine HCL],0.659,0.83
NC(=O)CN1CCCC1=O,0.168,0.628
CC(C)C[C@H](CN)CC(=O)O,0.412,0.571
C[C@]12CC[C@@H]3c4ccc(OC(=O)N(CCCl)CCCl)cc4CC[C@H]3[C@@H]1CC[C@@H]2O,0.117,0.515
N[C@@H]1C[C@H]1c1ccccc1.N[C@H]1C[C@@H]1c1ccccc1,0.546,0.701
Cl[C@H]1[C@H](Cl)[C@@H](Cl)[C@@H](Cl)[C@H](Cl)[C@H]1Cl,0.612,0.538
NCC1(CC(=O)O)CCCCC1,0.647,0.674
CNc1ccc(C(=O)CC(O)CCC(C)C2OC(=O)CC(O)CC(=O)CC(O)CC(O)CC(O)CC(O)CC3(O)CC(O)C(C(=O)OC)C(CC(O[C@@H]4O[C@H](C)[C@@H](O)[C@H](N)[C@@H]4O)/C=C/C=C/C=C/C=C/C=C/C=C/C=C/C2C)O3)cc1.COC(=O)C1C(O)CC2(O)CC(O)CC(O)CC(O)CC(O)CC(=O)CC(O)CC(=O)OC(C(C)CCC(O)CC(=O)c3ccc(N)cc3)C(C)/C=C/C=C/C=C/C=C/C=C/C=C/C=C/C(O[C@@H]3O[C@H](C)[C@@H](O)[C@H](N)[C@@H]3O)CC1O2 (stereo partly drawn),0.675,0.626
CC[C@@H](C(N)=O)N1CCCC1=O,0.416,1.14
C=CCN1CC[C@]23c4c5ccc(O)c4O[C@H]2C(=O)CC[C@@]3(O)[C@H]1C5,0.642,0.643
Cc1cccc([C@H](C)c2c[nH]cn2)c1C [Dexmedetomidine],0.289,0.702
C#C[C@]1(O)CC[C@H]2[C@@H]3CCC4=CC(=O)CC[C@]4(C)[C@H]3CC[C@@]21C,0.473,0.916
CN(C)C(=O)Oc1cccc([N+](C)(C)C)c1,0.41,1.1
CC[C@H](C)[C@H]1O[C@]2(C=C[C@@H]1C)C[C@@H]1C[C@@H](C/C=C(\C)[C@@H](O[C@H]3C[C@H](OC)[C@@H](O[C@H]4C[C@H](OC)[C@@H](O)[C@H](C)O4)[C@H](C)O3)[C@@H](C)/C=C/C=C3\CO[C@@H]4[C@H](O)C(C)=C[C@@H](C(=O)O1)[C@]34O)O2.CO[C@H]1C[C@H](O[C@H]2[C@H](C)O[C@@H](O[C@@H]3/C(C)=C/C[C@@H]4C[C@@H](C[C@]5(C=C[C@H](C)[C@@H](C(C)C)O5)O4)OC(=O)[C@@H]4C=C(C)[C@@H](O)[C@H]5OC/C(=C\C=C\[C@@H]3C)[C@]54O)C[C@@H]2OC)O[C@@H](C)[C@@H]1O,0.294,0.502
CNC(=O)Oc1ccc2c(c1)[C@]1(C)CCN(C)[C@@H]1N2C,0.574,0.687
Oc1ccc2c3c1O[C@H]1[C@@H](O)CC[C@@]4(O)[C@@H](C2)N(CC2CCC2)CC[C@]314,0.717,0.715
Cc1ccc(-c2nc3ccc(C)cn3c2CC(=O)N(C)C)cc1,0.38,0.527
C[C@@H]1CC[C@H]2[C@@H](C)C(=O)O[C@@H]3O[C@@]4(C)CC[C@@H]1[C@]32OO4 [Artemisinin],0.505,0.66
CCN(C)C(=O)Oc1cccc([C@H](C)N(C)C)c1,0.23,0.742
COC(=O)C(c1ccccc1)C1CCCCN1 (stereo not drawn),0.277,0.737
c1ccc2c(c1)Nc1ccccc1S2,0.132,0.671
C[C@]12CCC(=O)C(O)=C1CC[C@@H]1[C@@H]2CC[C@]2(C)C(=O)CC[C@@H]12 [Formestane],0.477,0.7
C=C/C=C\CC1=C(C)[C@@H](OC(=O)[C@@H]2[C@@H](/C=C(\C)C(=O)OC)C2(C)C)CC1=O.C=C/C=C\CC1=C(C)[C@@H](OC(=O)[C@@H]2[C@@H](C=C(C)C)C2(C)C)CC1=O,0.39,0.442
CC(O)(CS(=O)(=O)c1ccc(F)cc1)C(=O)Nc1ccc(C#N)c(C(F)(F)F)c1 (stereo not drawn) [Bicalutamide (Casodex)],0.0167,0.707
C[C@]12CC[C@H]3[C@@H](CCC4=CC(=O)CC[C@@]43C)[C@@H]1CC[C@@H]2O,0.501,0.506
N.N.[Cl][Pt][Cl],0.807,0.697
CN1CCN(C(=O)O[C@H]2c3nccnc3C(=O)N2c2ccc(Cl)cn2)CC1,0.334,0.793
O=C(O[C@H]1C[C@H]2CC[C@@H](C1)[N+]21CCCC1)C(O)(c1ccccc1)c1ccccc1 [Trospium chloride (Sanctura)],0.723,0.453
